Source: PubChem
Sampled rows, rich in hits. Any-hit rate of the full collection: about 5.7%.
A549 tox = kills or reduces viability of A549 cells in Nrf2 counter-screen. A549 ARE-Fluc cells, CellTiter-Fluor viability, 18-24 h. Potency, µM (highest dose often 46 µM), inactives show top-dose activity change, negative = cytotoxicity, actives largely listed as inhibitors. 390,000 compounds, 0.16% hits. AID 504648; note: potency is the fitted concentration of half-maximal effect
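A549 ARE_Fluc cells in 5% FBS OPTI-MEM were exposed to compounds in concentration-response for 18-24 h at 37 deg C. Viability was read by CellTiter-Fluor fluorescence (Ex 405/Em 525) after 30 min, before the luciferase read.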
Giardia kill = kills Giardia lamblia; Giardia lamblia trophozoite viability; activity change, % at 7.66 µM, hits read low; 340,000 compounds, 0.15% hits; in the data active = activity change below about -80%; inconclusive = between about -30% and that limit;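 note: parasites exposed to compound for two days anaerobically before the ATP read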
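Each well holds 100 Giardia trophozoites and compound. After two days (48 hrs) at 37 deg C in anaerobic conditions, ATP is quantified by luminescence.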
KB-3-1 tox = kills parental KB-3-1 adenocarcinoma cells. 400,000 compounds, 1.4% hits. AID 1347075. Potency, µM (doses to about 46.1 µM), most hits filed as cytotoxic. KB-3-1 viability, CellTiter-Glo ATP luminescence, 72 h; note: potency is the fitted concentration of half-maximal effect; nearly all actives have a fitted effect of over 60% in size
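Using CellTiter-Glo luminescence, growth of non-resistant KB-3-1 adenocarcinoma cells is assessed 72 h after pin-tool compound addition at 37 °C. Normalized responses across the concentration series yield fitted curves.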
PI4K2A block = PI4K2A (human) kinase inhibition; activity change, negative = inhibition, % at 76.9 µM; purified PI4K2A, ADP-Glo luminescence, 1 h; stronger effect = lower value; Q9BTU6; 420,000 compounds, 0.13% hits; AID 1346378; in the data active = activity change below about -50%; inconclusive = mostly about -30% to -49%;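 note: -100% = wells without enzyme as full effect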
Target sequence (Q9BTU6 whole entry, looked up): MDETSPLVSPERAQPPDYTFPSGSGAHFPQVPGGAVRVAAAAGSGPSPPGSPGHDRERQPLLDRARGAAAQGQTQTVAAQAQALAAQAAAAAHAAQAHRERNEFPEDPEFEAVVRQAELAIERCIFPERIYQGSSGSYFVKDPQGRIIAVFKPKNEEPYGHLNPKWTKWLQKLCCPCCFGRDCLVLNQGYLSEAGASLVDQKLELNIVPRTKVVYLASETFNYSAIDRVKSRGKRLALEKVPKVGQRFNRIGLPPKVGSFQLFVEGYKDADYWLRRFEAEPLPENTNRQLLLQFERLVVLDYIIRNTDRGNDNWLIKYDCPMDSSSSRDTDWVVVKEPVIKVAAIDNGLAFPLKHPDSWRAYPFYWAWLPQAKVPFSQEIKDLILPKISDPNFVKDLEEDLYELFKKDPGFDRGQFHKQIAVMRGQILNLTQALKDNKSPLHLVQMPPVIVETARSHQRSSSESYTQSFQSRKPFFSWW
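In this quantitative HTS, ADP production by PI4K2A was quantified luminescently after 1 h at ambient temperature; 100 microM adenosine served as plate-quality control.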
KB-V1 MDR tox = kills drug-selected multidrug resistant KB-V1 cells; KB-V1 MDR cells viability, CellTiter-Glo, 72 h; Potency, µM (highest dose often 46.1 µM), actives largely listed as cytotoxic; 400,000 compounds, 3.4% hits; AID 1347076; note: potency is the fitted concentration of half-maximal effect; nearly all actives have a fitted effect of over 60% in size
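Cells of the MDR subline KB-V1 are plated, dosed with compound at multiple concentrations, and incubated 72 h at 37 degrees C; CellTiter-Glo is then added and luminescence read after 10 min.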
Nrf2 inh = blocks Nrf2 signaling; A549 ARE-Fluc reporter, luciferase luminescence, 18-24 h; Potency, µM (series often up to 46 µM), for the others: top-dose activity change, negative = inhibition, usual class: inhibitors; 360,000 compounds, 2.1% hits; note: potency is the fitted concentration of half-maximal effect; nearly all actives have a fitted effect of over 60% in size
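Cells were seeded and rested 2 h, then exposed to compounds for 18-24 h. CellTiter-Fluor was read first as a viability measure. BugLite was added 15 min before the final luminescent read of ARE-luciferase activity in A549 cells.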
Numbers without * were called inactive; ! = repeats disagree. Unless noted, calls come from the whole dose curve; as a rule, active = well fitted curve in the direction sought with a large enough effect; inconclusive = small, poorly fitted or top-dose-only effect, or another doubt; inactive = no such curve, though single readings can be large; an effect the other way counts as inactive or inconclusive. Unless noted, % is set by controls: 0 for no effect and ±100 for the full control effect.

COc1ccc(Nc2nc(-c3sc(C)nc3C)cs2)cc1 was read as A549 tox -10.0%, Giardia kill -2.8, KB-3-1 tox 5.8µM*, PI4K2A block -1.9, KB-V1 MDR tox 1.64µM* and Nrf2 inh -16.1%.
For COc1cccc(C(=O)COc2ccc(NC(=O)c3cccs3)cc2)c1 the results were A549 tox -20.7%, Giardia kill -7.7, PI4K2A block -0.7 and Nrf2 inh inconclusive.
CCn1c(COc2ccc(C)cc2)nnc1SCc1nc2ccccc2[nH]1 was read as A549 tox -27.4%, Giardia kill 2.3, KB-3-1 tox inactive, PI4K2A block -5.2, KB-V1 MDR tox 2.59µM* and Nrf2 inh 18.4µM*.
For CC(C)(C)n1nnnc1C(c1cccc(C(F)(F)F)c1)N1CCOCC1 (configuration not stated) the results were A549 tox -1.1%, Giardia kill -8.2, KB-3-1 tox inactive, PI4K2A block -0.3, KB-V1 MDR tox inactive and Nrf2 inh -8.3%.
For COc1ccc(C(=O)CN2C(=O)c3ccccc3S2(=O)=O)cc1 the results were A549 tox 1.7%, Giardia kill -17.1, KB-3-1 tox inactive, PI4K2A block 4.1, KB-V1 MDR tox inactive and Nrf2 inh inconclusive.
For COc1ccc(NC(=O)c2c(NCc3ccc(N(C)C)cc3)sc3c2CCC3)cc1 the results were A549 tox -1.3%, KB-3-1 tox inactive, PI4K2A block -17.4 and KB-V1 MDR tox inactive.
Screening CC(=O)N(Cc1ccc(F)cc1)C1=C(NCCc2ccccc2)C(=O)c2ccccc2C1=O returned A549 tox 23.1µM*, Giardia kill -4.2, KB-3-1 tox 8.2µM*, PI4K2A block -21.1, KB-V1 MDR tox inconclusive and Nrf2 inh 20.6µM*.
`COCCCNC(=O)CSc1nc2sc(C(=O)OC)c(C)c2c(=O)n1N` gave A549 tox 0.0%, Giardia kill -9.3, KB-3-1 tox inactive, PI4K2A block -10.5, KB-V1 MDR tox inactive and Nrf2 inh -9.4%.
For COc1cc(C(=O)Nc2cc(-c3ccccc3)[nH]n2)cc(OC)c1OC the results were A549 tox -11.2%, Giardia kill -0.6, KB-3-1 tox inconclusive, PI4K2A block -1.7, KB-V1 MDR tox 18.4µM* and Nrf2 inh inconclusive.
For COc1ccc(-c2nc3ccccn3c2Nc2ccccc2C)cc1 the results were A549 tox -0.8%, Giardia kill 2.9 and Nrf2 inh inconclusive.
`c1cc2c3c(c1)CCC[N+]3(C1CCCCC1)CCC2` gave KB-3-1 tox inconclusive and KB-V1 MDR tox inactive.
For COc1ccc(-c2c(-c3cc(OC)cc(OC)c3)n(C)c3ccc(-c4cnc(OC)nc4)cc23)cc1 the results were A549 tox -1.2%, Giardia kill 11.5, KB-3-1 tox inactive, PI4K2A block -2.3, KB-V1 MDR tox inactive and Nrf2 inh inconclusive.
Cc1cc2nn(-c3ccc(F)cc3)nc2cc1NC(=O)c1cccc2ccccc12 was read as A549 tox -7.2%, KB-3-1 tox inactive, PI4K2A block 3.7, KB-V1 MDR tox inactive and Nrf2 inh 28.7%.
CN1c2ccccc2C(C)(C)C12C=Nc1c(cc(N3CCOCC3)c3ccccc13)O2 (configuration not stated) was read as A549 tox 16.2%, Giardia kill 31.6, KB-3-1 tox inconclusive, PI4K2A block inconclusive, KB-V1 MDR tox inactive and Nrf2 inh -23.0%.
Cc1ccccc1NC(=O)[C@H]1CC(=O)O[C@@H]1c1ccccc1 was read as PI4K2A block -2.0.
Screening O=C(CCl)N(c1ccccc1)c1c[nH]c2ccccc12 returned A549 tox -1.8%, Giardia kill -13.8, KB-3-1 tox 16.4µM*, PI4K2A block 19.8, KB-V1 MDR tox 16.4µM* and Nrf2 inh -13.1%.
`Cc1ccc(C(=O)N2CCN(c3ccccc3)CC2)cc1S(=O)(=O)N1CCCC1` gave A549 tox -10.6%, Giardia kill -24.1, KB-3-1 tox inactive, PI4K2A block 10.1, KB-V1 MDR tox inactive and Nrf2 inh 20.6µM*.
For O=C(NCC1CCOCC1)c1cc(COc2cccc(C(F)(F)F)c2)on1 the results were A549 tox -1.0%, Giardia kill -20.9, KB-3-1 tox inactive, PI4K2A block 1.4, KB-V1 MDR tox inactive and Nrf2 inh 23.1µM*.
CCCN(CCC)S(=O)(=O)c1ccc(N2CCCC2=O)c([N+](=O)[O-])c1 was read as A549 tox -2.6%, Giardia kill -2.9, KB-3-1 tox inactive, PI4K2A block -0.5, KB-V1 MDR tox 20.6µM* and Nrf2 inh 8.8%.
`CCN1/C(=C/C=C/C=C/C=C/c2sc3ccccc3[n+]2CC)Sc2ccccc21` gave A549 tox inconclusive, Giardia kill 31.0, KB-3-1 tox 16.4µM*, PI4K2A block -17.9, KB-V1 MDR tox inactive and Nrf2 inh 20.6µM*.
Cc1ccc(Cl)cc1N1CCN(C(=O)CCS(=O)(=O)c2ccc3c(c2)NC(=O)CO3)CC1 was read as A549 tox -14.3%, Giardia kill 27.7, KB-3-1 tox inconclusive, PI4K2A block 5.9, KB-V1 MDR tox inactive and Nrf2 inh 16.4µM*.
`CCn1c(SCC(=O)Nc2ccccc2N2CCOCC2)nnc1-c1ccccc1` gave A549 tox 6.2%, Giardia kill -4.4, KB-3-1 tox inactive, PI4K2A block 1.8, KB-V1 MDR tox 18.4µM* and Nrf2 inh -26.1%.
O=C(O)Cn1cnc2c(OCc3ccccc3)ncnc21 was read as A549 tox 2.3%, Giardia kill -13.0, KB-3-1 tox inactive, PI4K2A block 1.7, KB-V1 MDR tox inactive and Nrf2 inh -2.4%.
